Test results as given in PubChem BioAssay (NCATS).
Inconclusive results are not listed. Unless noted, calls follow the shape of the dose curve; as a rule, active = well fitted curve in either direction with a large enough effect (not every such curve was filed as active); inconclusive = small, poorly fitted or top-dose-only effect, or another doubt; inactive = flat fitted curve, though single readings scatter.

What was measured:
[1] = AP1 Signaling Pathway (AID 357); conditions: ME-180 AP-1-bla reporter, EGF-induced, beta-lactamase ratio, 5 h; at 17.2 µM (top of the series) unless noted;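 also: ME-180 reporter cells stimulated with EGF at its EC50 level; % is scaled to controls: 0 for no effect and ±100 for the full control effect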
Method in brief: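 Modulation of EGF-driven AP-1 transcription was assessed with a beta-lactamase reporter in ME-180 cells. Compound and EC50 EGF were co-incubated 5 hours at 37 °C before 2.5-hour CCF4 loading at room temperature and dual-emission reading.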

[2] = Stat Signaling Pathway (AID 446); conditions: ME-180 (cervical carcinoma) SIE beta-lactamase reporter, IL-6 stimulated, 5 h; at 17.2 µM (top of the series) unless noted;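 also: ME-180 cervical cancer cells given 40 pM IL-6 alongside compound; SIE-controlled beta-lactamase reporter measured as 460/530 nm FRET emission ratio; % is scaled to controls: 0 for no effect and ±100 for the full control effect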
Method in brief: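 Overnight-plated ME-180 cells bearing a STAT Inducible Element beta-lactamase reporter; 5 h co-exposure to compound and 40 pM IL-6; values normalized to 300 pM IL-6 and 125 nM JAK inhibitor controls.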

[3] = target: Glucocorticoid receptor (Homo sapiens) (UniProt P04150); experiment: GR-GFP Redistribution (AID 450;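 active = compounds whose dose series gives a full or clear partial fitted curve of increased nuclear translocation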; also: potency is read from the fitted curve at half-maximal effect)
Glucocorticoid receptor (Homo sapiens), sequence (P04150 whole entry, looked up): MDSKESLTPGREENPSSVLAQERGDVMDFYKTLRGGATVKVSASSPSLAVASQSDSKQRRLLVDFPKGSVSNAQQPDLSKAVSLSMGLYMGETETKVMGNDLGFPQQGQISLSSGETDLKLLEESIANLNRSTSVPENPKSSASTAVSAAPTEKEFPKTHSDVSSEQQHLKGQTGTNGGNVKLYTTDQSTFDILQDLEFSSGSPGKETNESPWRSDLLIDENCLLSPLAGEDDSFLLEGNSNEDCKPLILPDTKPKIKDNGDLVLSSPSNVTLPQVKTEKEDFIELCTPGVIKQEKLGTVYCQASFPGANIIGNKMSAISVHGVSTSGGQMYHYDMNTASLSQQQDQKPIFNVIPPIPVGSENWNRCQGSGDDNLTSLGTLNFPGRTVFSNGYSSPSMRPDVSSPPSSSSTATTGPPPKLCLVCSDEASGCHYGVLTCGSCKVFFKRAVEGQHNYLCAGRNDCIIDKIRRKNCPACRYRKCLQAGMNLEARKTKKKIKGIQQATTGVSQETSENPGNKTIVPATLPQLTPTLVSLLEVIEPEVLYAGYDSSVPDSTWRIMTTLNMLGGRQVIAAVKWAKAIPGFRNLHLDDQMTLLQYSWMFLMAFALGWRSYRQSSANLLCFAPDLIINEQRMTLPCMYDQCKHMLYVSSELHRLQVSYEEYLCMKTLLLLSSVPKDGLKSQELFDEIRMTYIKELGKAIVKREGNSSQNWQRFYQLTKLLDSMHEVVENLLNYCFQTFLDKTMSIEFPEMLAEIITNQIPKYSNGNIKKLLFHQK

Cc1ccc(-c2ccc(/C=N/c3ncn[nH]3)o2)cc1Cl
inactive: activity change, negative = inhibition [1] 1.81% | activity, negative = inhibition [2] -7.79% | Potency [3] > 20.6 µM

CCN1CC2=C(OC(N)=C(C#N)C2c2ccccc2)/C(=C\c2ccccc2)C1 (centres undefined)
inactive: activity change, negative = inhibition [1] -16.4% | activity, negative = inhibition [2] -29.2% | Potency [3] > 20.6 µM

CCn1c(SCC(=O)N2CCOCC2)nc2sc3c(c2c1=O)CCCC3
inactive: activity change, negative = inhibition [1] -8.7% | activity, negative = inhibition [2] -6.44% | Potency [3] > 20.6 µM

CCN(CC)c1nc(-c2cccc(OC)c2O)nc2ccccc12
inactive: activity change, negative = inhibition [1] -20.9% | activity, negative = inhibition [2] -20% | Potency [3] > 20.6 µM

COc1ccccc1-c1nn2c(-c3ccco3)nnc2s1
inactive: activity change, negative = inhibition [1] 0.523% | activity, negative = inhibition [2] -5.72% | Potency [3] > 20.6 µM

CN1C2C=C3C(C#N)=C(N)C(C#N)(C#N)[C@@H](c4cccs4)C3C1CC2 (some centres undefined)
inactive: activity change, negative = inhibition [1] 17.2% | activity, negative = inhibition [2] 13.6% | Potency [3] > 20.6 µM

CCC1(C)Cc2c(sc3c2c(=O)n(C)c2nnc(SCc4ccccc4)n32)CO1 (centres undefined)
inactive: activity change, negative = inhibition [1] -2.66% | activity, negative = inhibition [2] 1.36% | Potency [3] > 20.6 µM

COc1cc([C@@H]2[C@H]3CNCC=C3C(C#N)=C(N)C2(C#N)C#N)ccc1OC(C)C
inactive: activity change, negative = inhibition [1] 14% | activity, negative = inhibition [2] 10.8% | Potency [3] > 20.6 µM

CCCCCNc1nc(N2CCCC2)c2c(c1C#N)CCN(C)C2
inactive: activity change, negative = inhibition [1] 3.36% | activity, negative = inhibition [2] -7.71% | Potency [3] > 20.6 µM

Cc1c(/C(O)=C2\C(=O)C(=O)N(CCCN(C)C)C2c2ccccc2)cnn1-c1ccccc1 (centres undefined)
inactive: activity change, negative = inhibition [1] -3.19% | activity, negative = inhibition [2] 0.518% | Potency [3] > 20.6 µM

N#Cc1c(N)n(CCOC(=O)c2cccc(Br)c2)c2nc3ccccc3nc12
inactive: activity change, negative = inhibition [1] -0.25% | activity, negative = inhibition [2] 16.2% | Potency [3] > 20.6 µM

C=CCOc1nc2c(c(=O)n(C)c(=O)n2C)n1Cc1c(Cl)cccc1Cl
inactive: activity change, negative = inhibition [1] 0.413% | activity, negative = inhibition [2] 3.61% | Potency [3] > 20.6 µM

N#CC(C(=O)NC1CCCCC1)c1nc2ccccc2nc1N1CCN(c2ccccc2F)CC1 (centres undefined)
inactive: activity change, negative = inhibition [1] -12.2% | activity, negative = inhibition [2] -5.87% | Potency [3] > 20.6 µM

Fc1ccc2[nH]c3c(N4CCN(C5CCCCC5)CC4)ncnc3c2c1
inactive: activity change, negative = inhibition [1] 7.44% | activity, negative = inhibition [2] 16.1% | Potency [3] > 20.6 µM

Cc1nn2cnc3sc4c(c3c2nc1=O)CCCC4
inactive: activity change, negative = inhibition [1] 10.1% | activity, negative = inhibition [2] -8.12% | Potency [3] > 20.6 µM

Cc1ccc(/C(O)=C2/C(=O)C(=O)N(Cc3ccco3)C2c2cccs2)cc1 (centres undefined)
inactive: activity change, negative = inhibition [1] 2.29% | activity, negative = inhibition [2] -12.7% | Potency [3] > 20.6 µM

CCOC(=O)c1nc(N)c(C(=O)OCC)[nH]1
inactive: activity change, negative = inhibition [1] 8.92% | activity, negative = inhibition [2] 6.9% | Potency [3] > 20.6 µM

CCCC(=O)Nc1nn(CCC)c2nc3ccccc3cc12
inactive: activity change, negative = inhibition [1] -2.33% | activity, negative = inhibition [2] -4.63% | Potency [3] > 20.6 µM

CCC(NC(C)C)C(O)c1ccc(O)c2[nH]c(=O)ccc12 (centres undefined)
inactive: activity change, negative = inhibition [1] -12.1% | activity, negative = inhibition [2] 11.4% | Potency [3] > 20.6 µM

COc1cccc(CNc2ncc(Br)cc2Br)c1O
inactive: activity change, negative = inhibition [1] -6.72% | activity, negative = inhibition [2] -21.8% | Potency [3] > 20.6 µM

O=C(Nc1nc(NC(=O)c2ccco2)n(-c2ccccc2)n1)c1ccccc1
inactive: activity change, negative = inhibition [1] -13.5% | activity, negative = inhibition [2] -22.6% | Potency [3] > 20.6 µM

Cc1nnc2c(NC(C)C)nc3ccccc3n12
inactive: activity change, negative = inhibition [1] 14.9% | activity, negative = inhibition [2] -12.6% | Potency [3] > 20.6 µM

CC(=O)OCC(=O)[C@@]1(O)CC[C@H]2[C@@H]3CCC4=CC(=O)CC[C@]4(C)[C@H]3[C@@H](O)C[C@@]21C
inactive: activity change, negative = inhibition [1] 11.1% | activity, negative = inhibition [2] -11.6% | Potency [3] > 20.6 µM

CN1C2C=C3C(C#N)=C(N)C(C#N)(C#N)[C@@H](c4ccsc4)[C@@H]3C1CC2 (some centres undefined)
inactive: activity change, negative = inhibition [1] 20.1% | activity, negative = inhibition [2] 3.71% | Potency [3] > 20.6 µM

Oc1ccc(Br)cc1-c1cc(-c2ccccc2F)[nH]n1
inactive: activity change, negative = inhibition [1] 13.3% | activity, negative = inhibition [2] -0.726% | Potency [3] > 20.6 µM

CC1(C)Cc2c(sc3nc4n(c(=N)c23)CCCCC4)CO1
inactive: activity change, negative = inhibition [1] 19.2% | activity, negative = inhibition [2] 3.32% | Potency [3] > 20.6 µM

CCCCCCSC1=C(C#N)C(c2ccccc2)CC(=O)N1 (centres undefined)
inactive: activity change, negative = inhibition [1] -25.4% | activity, negative = inhibition [2] -19.8% | Potency [3] > 20.6 µM

N#Cc1cc(Oc2cccc3cccnc23)c(-n2nnc3ccccc32)cc1C#N
inactive: activity change, negative = inhibition [1] 11.4% | activity, negative = inhibition [2] 11.7% | Potency [3] > 20.6 µM

CCSc1nc2sc3c(c2c(=O)n1C1CCCCC1)CCN(C)C3
inactive: activity change, negative = inhibition [1] 4.46% | activity, negative = inhibition [2] 24.3% | Potency [3] > 20.6 µM

CCN(CC)Cc1cc(C(C)=O)ccc1OCC(C)C
inactive: activity change, negative = inhibition [1] 23.1% | activity, negative = inhibition [2] 13.1% | Potency [3] > 20.6 µM

C[C@]12CC[C@@H]3c4ccc(O)cc4CC[C@H]3[C@@H]1CC[C@@H]2OC(=O)CCC(=O)O
inactive: activity change, negative = inhibition [1] -5.44% | activity, negative = inhibition [2] -12.1% | Potency [3] > 20.6 µM

CCC(CC)c1nc2cc(OC)c(OC)cc2c(=O)o1
inactive: activity change, negative = inhibition [1] -1.43% | activity, negative = inhibition [2] -3.88% | Potency [3] > 20.6 µM

CCCSc1nc(N2CCCC2)c2c(c1C#N)CC(C)(C)OC2
inactive: activity change, negative = inhibition [1] -3.22% | activity, negative = inhibition [2] 6.07% | Potency [3] > 20.6 µM

N#C/C(C(=O)NCc1ccco1)=C1/SC(Cc2ccc(Cl)cc2)C(=O)N1c1ccccc1 (centres undefined)
inactive: activity change, negative = inhibition [1] -16.2% | activity, negative = inhibition [2] -13.4% | Potency [3] > 20.6 µM

Cc1cccc(C)c1OCC(O)CNS(=O)(=O)c1ccccc1C(=O)N1CCCCC1 (centres undefined)
inactive: activity change, negative = inhibition [1] -10.2% | activity, negative = inhibition [2] -0.145% | Potency [3] > 20.6 µM

CCOC(=O)/C(C#N)=C1\Nc2ccccc2N=C1N(CC(C)C)CC(C)C
inactive: activity change, negative = inhibition [1] 11.2% | activity, negative = inhibition [2] -4.73% | Potency [3] > 20.6 µM

CN=C(c1ccco1)n1c(=S)nc(-c2ccco2)n(C)c1=S
inactive: activity change, negative = inhibition [1] 10.9% | activity, negative = inhibition [2] 15.6% | Potency [3] > 20.6 µM

CC(C)OC(=O)C(C#N)c1nc2ccccc2nc1N1CCN(Cc2ccc3c(c2)OCO3)CC1 (centres undefined)
inactive: activity change, negative = inhibition [1] -10.5% | activity, negative = inhibition [2] -12.7% | Potency [3] > 20.6 µM

CCCCNC(=O)N(C)c1nncnc1C(=O)NC
inactive: activity change, negative = inhibition [1] 16.6% | activity, negative = inhibition [2] 11.5% | Potency [3] > 20.6 µM

CCOc1ccccc1N1CCN(c2nc3ccccc3nc2C(C#N)C(=O)OC(C)C)CC1 (centres undefined)
inactive: activity change, negative = inhibition [1] 16.5% | activity, negative = inhibition [2] -13.8% | Potency [3] > 20.6 µM

COc1ccc(/C(O)=C2\C(=O)C(=O)N(c3cc(C)on3)C2c2ccccc2OC)cc1C (centres undefined)
inactive: activity change, negative = inhibition [1] -17.1% | activity, negative = inhibition [2] -23.5% | Potency [3] > 20.6 µM

Cc1ccsc1C1NC(=O)c2c(sc3c2CCCC3)N1 (centres undefined)
inactive: activity change, negative = inhibition [1] -25.1% | activity, negative = inhibition [2] -6.73% | Potency [3] > 20.6 µM

COc1ccc(S(=O)(=O)N2CCC(N3CCCCC3)CC2)cc1
inactive: activity change, negative = inhibition [1] 7.98% | activity, negative = inhibition [2] 6.94% | Potency [3] > 20.6 µM

COc1ccc2c(c1OC)C(=O)N1c3ccccc3C(=O)N(c3ccc(F)cc3)C21 (centres undefined)
inactive: activity change, negative = inhibition [1] -3.68% | activity, negative = inhibition [2] -12.3% | Potency [3] > 20.6 µM

O=c1[nH]c(CN2CCCCC2)nc2c1C1(CCCC1)Cc1ccccc1-2
inactive: activity change, negative = inhibition [1] 14.5% | activity, negative = inhibition [2] -7.96% | Potency [3] > 20.6 µM

O=C(NCc1cccnc1)/C(=N\O)c1ccccc1
inactive: activity change, negative = inhibition [1] -8.53% | activity, negative = inhibition [2] 0.749% | Potency [3] > 20.6 µM

O=C1C=C(N2CCN(C3=CC(=O)CCC3)CC2)CCC1
inactive: activity change, negative = inhibition [1] 20.4% | activity, negative = inhibition [2] 13.1% | Potency [3] > 20.6 µM

O=S(=O)(c1ccc(Cl)cc1)N1CCC(N2CCCCCC2)CC1
inactive: activity change, negative = inhibition [1] 9.12% | activity, negative = inhibition [2] 3.47% | Potency [3] > 20.6 µM

COc1cc2[nH]c3c(=O)n(CCN(C(C)C)C(C)C)cnc3c2cc1OC
inactive: activity change, negative = inhibition [1] -1.5% | activity, negative = inhibition [2] 6.66% | Potency [3] > 20.6 µM

Cc1cc(C)n(-c2nnc(C)n2/N=C/c2ccccc2F)n1
inactive: activity change, negative = inhibition [1] 8.65% | activity, negative = inhibition [2] 18% | Potency [3] > 20.6 µM

N#Cc1c(NCCCO)nc(-c2ccccc2)c2c1CCCC2
inactive: activity change, negative = inhibition [1] -2.16% | activity, negative = inhibition [2] -5.59% | Potency [3] > 20.6 µM

C=CCOC(=O)C(C#N)c1nc2ccccc2nc1N1CCN(c2ccccc2OCC)CC1 (centres undefined)
inactive: activity change, negative = inhibition [1] 9.88% | activity, negative = inhibition [2] 2.33% | Potency [3] > 20.6 µM

COc1cccc(-c2nc(N3CC(C)CC(C)C3)c3ccccc3n2)c1O (centres undefined)
inactive: activity change, negative = inhibition [1] 13.7% | activity, negative = inhibition [2] 8.47% | Potency [3] > 20.6 µM

CN1CCN(c2nc3c(c(=O)n(C)c(=O)n3C)n2Cc2cccc3ccccc23)CC1
inactive: activity change, negative = inhibition [1] -9.31% | activity, negative = inhibition [2] -2.69% | Potency [3] > 20.6 µM

CCCCOC(=O)C(C)c1c(C)[nH]c(=S)[nH]c1=O (centres undefined)
inactive: activity change, negative = inhibition [1] 7.17% | activity, negative = inhibition [2] -3.5% | Potency [3] > 20.6 µM

Cc1cc2c(c(=O)n1Cc1ccccn1)C(c1ccc3c(c1)OCO3)C(C#N)=C(N)O2 (centres undefined)
inactive: activity change, negative = inhibition [1] -7.52% | activity, negative = inhibition [2] -11.7% | Potency [3] > 20.6 µM

CCOc1ccc2c(C)nc(NC3=NC(C)(C)C=C(C)N3)nc2c1
inactive: activity change, negative = inhibition [1] 26.3% | activity, negative = inhibition [2] 25.6% | Potency [3] > 20.6 µM

COCCCNC(=O)c1c(N)n(/N=C/c2cccs2)c2nc3ccccc3nc12
inactive: activity change, negative = inhibition [1] 24.9% | activity, negative = inhibition [2] 21.4% | Potency [3] > 20.6 µM
